LASV entry inh = qHTS for Inhibitors of binding or entry into cells for Lassa Virus | Lassa virus pseudotyped entry inhibition, cell-based qHTS | Potency, µM (series often up to 49.2 µM), most hits filed as inhibitors | 18,000 compounds, 4.1% hits | AID 720533, 2013
MARV entry inh = qHTS for Inhibitors of binding or entry into cells for Marburg Virus; Potency, µM (titrated, usually from 49.2 µM), most hits filed as inhibitors; 18,000 compounds, 6.5% hits; Marburg virus pseudotype entry/binding inhibition, cell-based
Of the large screens only hits and unclear results are named; the others gave an inactive call; ! = not confirmed by another sample. A selection: hits, their analogues and other compounds. The true share with any hit is near 8.6%. Calls come from the whole dose curve; tested in HEK293 cells.

CC(CCN1CCCc2nc(C)c(C)cc21)=NOC[C@@H](C)[C@H](OCc1ccccc1)C(C)C	none
CN1C[C@H](C(=O)N[C@]2(C)O[C@@]3(O)C4CCCN4C(=O)[C@H](Cc4ccccc4)N3C2=O)C[C@@H]2c3cccc4[nH]cc(c34)C[C@H]21 (some centres undefined)	LASV entry inh inconclusive, MARV entry inh 13µM
COc1cccc(-c2cc(=O)c3cc(NC(=O)c4ccc(Cl)cc4)ccc3[nH]2)c1	MARV entry inh inconclusive
c1ccc2c(c1)OCC(C1=NCCN1)O2 (centres undefined)	LASV entry inh inconclusive, MARV entry inh 14µM
CC1=C(O)C(=O)C=C2C1=CC=C1[C@]2(C)CC[C@@]2(C)C3C[C@](C)(C(=O)O)CC[C@@]3(C)CC[C@@]12C (some centres undefined)	LASV entry inh 4.5µM, MARV entry inh 4µM
CCCNC(=O)OC[C@H]1O[C@H](CCON=C(C)CCC(=O)OC[C@H]2O[C@H](C#Cc3ccccc3)C=C[C@H]2Oc2ccc(C)cc2)C=C[C@H]1Oc1ccc(OC)cc1	none
COC(=O)C1=C(C)N(CC2CC2)C(=NCCc2cccnc2)NC1c1ccccc1 (centres undefined)	none
CN[C@@H](C)[C@H](O)c1ccccc1	none
Cc1ccc(NC(=O)CC2CC2)cc1-c1ccc(C(=O)NCC2CC2)cc1	none (no result: LASV entry inh)
O=C(Cc1ccc(Cl)c(Cl)c1)N1CCCCC1CN1CCCC1 (centres undefined)	LASV entry inh inconclusive, MARV entry inh 7.9µM
CN(C)CCOc1ccc(/C(=C(/CCCl)c2ccccc2)c2ccccc2)cc1	MARV entry inh inconclusive
Cc1noc(C)c1-c1nc(N2CCNCC2)c2ccccc2n1	MARV entry inh inconclusive
Cc1ccc(C=CC2=C[C@]3(C)C[C@]2(C)[C@H](c2ccc(C)cc2)CC3=O)cc1	none
COCC1=C(C(=O)OC)C(c2ccccc2)N(C(C)=O)C(=O)N1 (centres undefined)	none
C[C@H]1O[C@@H](O[C@H]2[C@@H](O)C[C@H](O[C@H]3[C@@H](O)C[C@H](O[C@H]4CC[C@@]5(C)[C@H](CC[C@@H]6[C@@H]5C[C@@H](O)[C@]5(C)[C@@H](C7=CC(=O)OC7)CC[C@]65O)C4)O[C@@H]3C)O[C@@H]2C)C[C@H](O)[C@@H]1O	LASV entry inh 4µM, MARV entry inh inconclusive
COc1ccc(C=CNC(=O)Cc2ccc(OC)c(OC)c2)cc1	none
CC[C@@H]1OC(=O)[C@@H](C)[C@H](O[C@H]2C[C@@](C)(OC)[C@@H](O)[C@H](C)O2)C(C)[C@H](O[C@H]2O[C@@H](C)C[C@@H](N(C)C)[C@@H]2O)[C@@](C)(O)C[C@H](C)C(=O)[C@@H](C)[C@H](O)[C@@]1(C)O (some centres undefined)	MARV entry inh inconclusive
Cc1ccccc1CN1[C@H](C)[C@@H](c2ccccc2)Oc2c(Cl)cccc2S1(=O)=O	none
N=C(N)SCCN=C(N)N	none
CCCCCCN1CCN(C2CN(CCc3ccccc3)S(=O)(=O)C2)CC1 (centres undefined)	none
COC(=O)N[C@@H](c1cccc(C)c1)[C@]1(C(C)=O)CCCC1=O	none
CNc1ccc2oc(C[C@@H]3OC4(CC[C@@H]3C)O[C@H](C(C)C(=O)c3ccc[nH]3)[C@H](C)C[C@H]4C)nc2c1C(=O)O (some centres undefined)	LASV entry inh inconclusive, MARV entry inh 5.6µM
CCn1c(-c2nonc2N)nc2cncc(C(=O)N3CCNCC3)c21	none
CC1=C(C/C=C(\C)CCC[C@H](C)CCC[C@H](C)CCCC(C)C)C(=O)c2ccccc2C1=O	none
N#C[C@@H]1C[C@@H]2C[C@@H]2N1C(=O)[C@@H](N)C12CC3CC(CC(O)(C3)C1)C2	none
C[C@]12CC[C@@H]3c4ccc(O)cc4CC[C@H]3[C@@H]1CCC2=O	LASV entry inh 32µM!
COc1cccc(-c2cc(=O)c3cc(NC(=O)c4ccc(N(C)C)cc4)ccc3[nH]2)c1	LASV entry inh inconclusive, MARV entry inh 4µM
CNC(=O)Oc1ccc2c(c1)[C@]1(C)CCN(C)[C@@H]1N2C	none
COc1ccc(NC(=O)c2cc(OCCCN(C)C)nn2Cc2ccccc2)cc1	LASV entry inh inconclusive, MARV entry inh 8.91µM

Assay outcomes deposited in PubChem by National Center for Advancing Translational Sciences (NCATS).
